{
  "source": "PubChem BioAssay AID887",
  "about": "(National Center for Advancing Translational Sciences (NCATS), 2007)",
  "note": "“And” between values parts separate entries of the source, which are not always exact repeats. Equal entries are not always repeated. Hit rate of the full screen: of about 74,000 compounds, about 1,100 (1.5%) were called active. Where a call stands in place of a potency, no number is given. Another 5% or so got no clear call; they are omitted. Calls follow the shape of the dose curve; as a rule, active = well fitted inhibition curve with a large enough effect; inconclusive = small, poorly fitted or top-dose-only effect; inactive = no such curve, though single readings can be large or run the other way. The full list was thinned out, with actives kept by preference. Potency is read from the fitted curve at half-maximal effect.",
  "data": [
    {"target": "Polyunsaturated fatty acid lipoxygenase ALOX15 (Homo sapiens) (UniProt P16050)", "sequence (P16050 whole entry, looked up)": "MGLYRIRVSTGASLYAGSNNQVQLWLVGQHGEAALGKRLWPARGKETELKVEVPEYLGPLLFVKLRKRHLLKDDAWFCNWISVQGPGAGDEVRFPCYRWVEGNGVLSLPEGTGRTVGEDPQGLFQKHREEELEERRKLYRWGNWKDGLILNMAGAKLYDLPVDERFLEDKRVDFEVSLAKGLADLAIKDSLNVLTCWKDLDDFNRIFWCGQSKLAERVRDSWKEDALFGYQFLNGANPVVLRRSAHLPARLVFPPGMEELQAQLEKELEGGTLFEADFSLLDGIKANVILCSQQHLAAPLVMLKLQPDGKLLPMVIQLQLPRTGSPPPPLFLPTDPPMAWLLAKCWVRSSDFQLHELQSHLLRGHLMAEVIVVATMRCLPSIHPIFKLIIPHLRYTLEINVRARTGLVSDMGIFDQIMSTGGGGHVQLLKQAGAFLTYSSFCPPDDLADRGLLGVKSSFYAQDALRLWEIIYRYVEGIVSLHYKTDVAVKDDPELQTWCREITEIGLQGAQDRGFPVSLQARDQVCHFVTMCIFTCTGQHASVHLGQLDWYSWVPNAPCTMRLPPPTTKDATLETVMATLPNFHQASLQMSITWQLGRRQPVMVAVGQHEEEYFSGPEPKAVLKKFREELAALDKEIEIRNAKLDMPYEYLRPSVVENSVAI", "assay": "qHTS Assay for Inhibitors of 15-hLO (15-human lipoxygenase); also: nearly all actives have a fitted effect of over 55% in size", "details": "purified 15hLO-1, xylenol orange hydroperoxide absorbance; series mostly up to 57.1 µM", "from_the_text": "Assay Overview: NIH Molecular Libraries Screening Centers Network [MLSCN] NIH Chemical Genomics Center [NCGC] MLSCN Grant: MH081283-01A1 PI Name: Holman, T.R., University of California, Santa Cruz Human lipoxygenase 15hLO-1 is a member of the closely related lipoxygenase family of enzymes which catalyze the site-specific oxidation of arachidonic acid to various hormone precursor molecules and as such is a candidate for drug development in a variety of disease areas, such as cancer and inflammation. Inhibition of 15hLO-1 activity was screened by utilizing arachidonic acid as a substrate. The extent of hydroperoxide product formation was measured by a secondary chromogenic reaction in which xylenol orange (XO, Sigma-Aldrich, cat. number 39,818-7) reacts with the ferric ions produced from the reaction between the hydroperoxide and ferrous ions. The Fe(III)-XO complex is characterized with red-shifted absorbance at 560 nm. A purified preparation of human 15hLO-1 was supplied by Professor Ted Holman, University of California, Santa Cruz.\nAssay Protocol: Buffer: 25 mM Hepes pH 7.5, 0.01% Triton X-100. Reagents/Controls: Buffer in columns 3 and 4 as negative control (no enzyme). Substrate solution: 50 uM arachidonic acid (Sigma-Aldrich, St. Louis, MO) final concentration dispensed throughout the plate. Enzyme: 40 nM 15hLO-1 final concentration in columns 1, 2, 5-48. Column 1 is neutral (100% activity). Column 2 contained pin-transferred titration of NDGA (nordihidroguaiaretic acid, Sigma-Aldrich, N 5023, top concentration 10 mM in DMSO, then 1:2 dilution in duplicate). (Dilution factor: 23 nL into 4 uL.) Chromogenic detection reagent (divalent iron/xylenol orange, Fe-XO): 200 uM xylenol orange plus 300 uM ferrous ammonium sulfate prepared freshly in 50 mM sulfuric acid. Assay Steps: Three uL of enzyme were dispensed to 1536-well Greiner black clear bottom plates. Compounds and controls (23 nL) were transferred via Kalypsys PinTool. The plates were incubated for 15 min at room temperature, and then 1 uL of substrate solution was added to start the reaction. After room temperature incubation for 6 minutes, 4 uL of Fe-XO solution was added to each well followed by a short spin (1000 rpm, 15 sec) and the plates were then incubated for 30 min. The absorbance at 405 and 573 nm were measured using ViewLux (Perkin-Elmer) High-throughput CCD imager and absorbance protocol settings. The 573-to-405 absorbance ratio was used to compute reaction progress.", "values": [
      {"smiles": "CO[C@H]1COC(=O)CCC[C@@H](C)[C@H](OC)COC(=O)[C@@H](C)NC(=O)C/C=C\\[C@@H]1C", "activity change, negative = inhibition": "-1.39% [at 11.4 µM] (inactive)"},
      {"smiles": "COC1C[C@@H](O[C@@H]2C(C)C(=O)OC(C)C(C)C(O)C(C)C(=O)[C@@]3(CO3)CC(C)C(OC3OC(C)CC(N(C)C)C3O)C2C)OC(C)[C@@H]1O", "note": "(stereo partly specified)", "activity change, negative = inhibition": "inactive"},
      {"smiles": "CC(=O)OCC1OC(C#CCCCc2ccccc2)C=CC1OC(C)=O", "note": "(stereo unspecified)", "activity change, negative = inhibition": "-1.12% [at 11.4 µM] (inactive) and 1.25% [at 11.4 µM] (inactive)"},
      {"smiles": "COc1ccc(/C=C/NC(=O)c2ccc(OC)cc2)cc1", "activity change, negative = inhibition": "-5.84% [at 11.4 µM] (inactive)"},
      {"smiles": "CC1CC[C@@]23CCC4(C)[C@@]5(C)CCC6C(C)(C)C(O)CC[C@@]6(C)C5C=C[C@@]4(OC2=O)C3C1C", "note": "(stereo partly specified)", "activity change, negative = inhibition": "inactive"},
      {"smiles": "Nc1nc2c(nc(Cl)n2C2OC(CO)C(O)C2O)c(=O)[nH]1", "note": "(stereo unspecified)", "activity change, negative = inhibition": "inactive"},
      {"smiles": "Cc1cccn2c(=O)c3cc(C(=O)NCc4ccccn4)n(C)c3nc12", "activity change, negative = inhibition": "inactive"},
      {"smiles": "Nc1nc2nc(Cl)[nH]c2c(=O)[nH]1", "activity change, negative = inhibition": "inactive"},
      {"smiles": "CC(CCC(=O)O)C1CCC2C3C(O)C[C@@H]4CC(O)CC[C@@]4(C)C3CC[C@@]12C", "note": "(stereo partly specified)", "activity change, negative = inhibition": "inactive"},
      {"smiles": "CCCCc1nc2ccccc2c(=O)n1NC(=O)c1c(O)c2cccc3c2n(c1=O)CC3", "activity change, negative = inhibition": "inactive"},
      {"smiles": "CCOC(=O)c1sc(=S)n2c1[nH]c(=O)c1ccc(C(=O)OC)cc12", "Potency": "10 µM (active)"},
      {"smiles": "C[C@@H]1/C=C\\CC(=O)OC[C@H]2O[C@@H](C=C[C@@H]2O)[C@H](C)/C=C\\CC(=O)OC[C@H]2O[C@H]1C=C[C@@H]2O", "activity change, negative = inhibition": "5.92% [at 11.4 µM] (inactive)"},
      {"smiles": "CC(=O)OCC1OC(C#Cc2ccccc2Cl)C=CC1OC(C)=O", "note": "(stereo unspecified)", "activity change, negative = inhibition": "-0.11% [at 11.4 µM] (inactive)"},
      {"smiles": "Nc1ncn(C2OC(CO)C(O)C2O)c(=O)n1", "note": "(stereo unspecified)", "activity change, negative = inhibition": "inactive"},
      {"smiles": "O=C(O)[C@@H](O)Cc1ccccn1", "activity change, negative = inhibition": "2.76% [at 11.4 µM] (inactive)"},
      {"smiles": "CC1O[C@@H](Oc2c(-c3ccc(O)c(O)c3)oc3cc(O)cc(O)c3c2=O)C(O)C(O)C1O", "note": "(stereo partly specified)", "activity change, negative = inhibition": "inactive"},
      {"smiles": "CCC(C(=O)NC1CCCC1)N(C(=O)c1snc(C(N)=O)c1N)c1ccc2c(c1)OCCO2", "note": "(stereo unspecified)", "Potency": "25.1 µM (active)"},
      {"smiles": "c1ccc(Oc2ccccc2)cc1", "activity change, negative = inhibition": "inactive"},
      {"smiles": "CC/C=C/C/C=C/C/C=C/CCCCCCCC(=O)OCC", "Potency": "2.51 µM (active)"},
      {"smiles": "COC(=O)C(C(=O)OC)[C@@H]1CCCC(=O)C1", "activity change, negative = inhibition": "14.4% [at 11.4 µM] (inactive)"},
      {"smiles": "CCn1c(SCC(=O)NCC2CCCO2)nc2cc(S(=O)(=O)N3CCCCC3)ccc21", "note": "(stereo unspecified)", "activity change, negative = inhibition": "inactive"},
      {"smiles": "O=C(Nn1cnc2ccccc2c1=O)c1ccc(F)cc1Cl", "activity change, negative = inhibition": "inactive"},
      {"smiles": "N#Cc1c(N)sc2c1CCN(C(=O)OCc1ccccc1)C2", "Potency": "15.8 µM (active)"},
      {"smiles": "CC(C)CN1CCc2nc(-c3ccccc3)c3c(c2C1)COC(C)C3", "note": "(stereo unspecified)", "activity change, negative = inhibition": "-12.9% [at 11.4 µM] (inactive)"},
      {"smiles": "CC(C)CO/N=C1/C[C@@H](O)[C@@H](O)[C@@H]2[C@@H]3C(=O)N(C[C@@H]4CCCO4)C(=O)[C@H]3CC[C@@H]12", "activity change, negative = inhibition": "9.84% [at 11.4 µM] (inactive)"},
      {"smiles": "COC(=O)C1=C(C)Nc2ncnn2C1c1ccco1", "note": "(stereo unspecified)", "activity change, negative = inhibition": "inactive"},
      {"smiles": "CCOc1ccc2nc(N3CCCN(C(=O)Nc4ccccc4C)CC3)c(C#N)cc2c1", "activity change, negative = inhibition": "inactive"},
      {"smiles": "N#Cc1ccccc1-n1c(N)c(C(=O)N2CCCC2)sc1=S", "Potency": "20 µM (active)"},
      {"smiles": "O=C(CSc1nc2[nH]ncc2c(=O)n1-c1ccccc1)N1CCCc2ccccc21", "Potency": "15.8 µM (active)"},
      {"smiles": "COc1ccc(CCC(=O)c2c(O)cc(OC3OC(CO)C(O)C(O)C3O[C@@H]3OC(C)C(O)C(O)C3O)cc2O)cc1O", "note": "(stereo partly specified)", "activity change, negative = inhibition": "inactive"},
      {"smiles": "CN1CCN(c2ccc(NC(=O)COc3ccc(Cl)cc3Cl)cc2)CC1", "activity change, negative = inhibition": "inactive"},
      {"smiles": "CCc1ccc2oc(-c3ccc(N)cc3)nc2c1", "activity change, negative = inhibition": "inactive"},
      {"smiles": "C[C@@H]1O[C@@H](OC[C@H]2O[C@@H](Oc3c(-c4cccc(O)c4O)oc4cc(O)cc(O)c4c3=O)[C@H](O)[C@@H](O)[C@@H]2O)[C@H](O)[C@H](O)[C@H]1O", "activity change, negative = inhibition": "inactive"},
      {"smiles": "COc1ccc(C(=O)NC(=O)CSc2nnc(-c3ccco3)n2-c2ccccc2)cc1", "activity change, negative = inhibition": "inactive"},
      {"smiles": "CCOC(=O)NCc1ccc2c(c1)OCO2", "activity change, negative = inhibition": "inactive"},
      {"smiles": "O=C1[C@H]2[C@H]3[C@H](O)[C@H](O)C/C(=N/OCc4ccccc4)[C@H]3CC[C@@H]2C(=O)N1Cc1ccccc1", "activity change, negative = inhibition": "6.17% [at 11.4 µM] (inactive)"},
      {"smiles": "Cc1csc(-c2nc3ccccc3n2C)n1", "activity change, negative = inhibition": "inactive"},
      {"smiles": "Cc1cccc(Br)c1", "activity change, negative = inhibition": "inactive"},
      {"smiles": "CCOc1ccc2[nH]c(=O)c(CN(Cc3nnnn3Cc3ccccc3)CC3CCCO3)cc2c1", "note": "(stereo unspecified)", "activity change, negative = inhibition": "inactive"},
      {"smiles": "Cc1ccc2c(c1)C(O)(CC(=O)c1cccnc1)C(=O)N2", "note": "(stereo unspecified)", "activity change, negative = inhibition": "inactive"},
      {"smiles": "CC(C)C1=CC2=CC[C@@H]3[C@](C)(CO)CCC[C@]3(C)C2CC1", "note": "(stereo partly specified)", "Potency": "1.58 µM (active)"},
      {"smiles": "CN(C(=O)CN(CCO)CC(=O)N(C)C(C)(C)Cc1ccccc1)C(C)(C)Cc1ccccc1", "activity change, negative = inhibition": "inactive"},
      {"smiles": "CO[C@H]1COC(=O)[C@H](Cc2ccccc2)NC(=O)C/C=C\\[C@@H](C)[C@H](OC)COC(=O)C/C=C\\[C@@H]1C", "activity change, negative = inhibition": "10.5% [at 11.4 µM] (inactive)"},
      {"smiles": "COc1cccc([C@H]2Oc3ccc(OC)cc3/C(=N\\OCC[C@@H]3C=C[C@H](OC(C)=O)[C@H](COC(C)=O)O3)[C@@H]2O)c1", "activity change, negative = inhibition": "7.41% [at 11.4 µM] (inactive)"},
      {"smiles": "CCOC(=O)[C@]1(C(/C=C/c2ccco2)NC(=O)OC)CCCC1=O", "note": "(stereo partly specified)", "activity change, negative = inhibition": "5.21% [at 11.4 µM] (inactive)"},
      {"smiles": "CC1C(O)CC2C(C(=O)O)=CO[C@@H](O[C@H]3OC(CO)C(O)C(O)C3O)C21", "note": "(stereo partly specified)", "activity change, negative = inhibition": "inactive"},
      {"smiles": "CN(C)CCc1c[nH]c2ccc(Cn3cncn3)cc12", "activity change, negative = inhibition": "inactive"},
      {"smiles": "C=CCn1c(CSc2nc3ccccc3s2)nnc1SCC(=O)NCc1ccco1", "activity change, negative = inhibition": "inactive"},
      {"smiles": "COc1ccc2[nH]cc(CCNc3ncnc4ccc(-c5ccc(C(=O)N(C)C)cc5)cc34)c2c1", "activity change, negative = inhibition": "inactive"},
      {"smiles": "CC(=O)N1CCC2(CC1)CCN(c1ccncc1)CC2", "activity change, negative = inhibition": "inactive"},
      {"smiles": "COc1ccc2[nH]c(=O)c(CN(Cc3nnnn3CCc3ccccc3)CC3CCCO3)cc2c1", "note": "(stereo unspecified)", "Potency": "1.26 µM (active)"},
      {"smiles": "COCn1c(COc2ccccc2)nc2ccccc21", "activity change, negative = inhibition": "-9.11% [at 11.4 µM] (inactive)"},
      {"smiles": "CN1CCCC1CCO[C@@](C)(c1ccccc1)c1ccc(Cl)cc1", "note": "(stereo partly specified)", "activity change, negative = inhibition": "inactive"},
      {"smiles": "Cc1nnc(SCC(=O)N2CCc3ccccc32)n1-c1ccccc1", "activity change, negative = inhibition": "inactive"},
      {"smiles": "Cn1c(COc2ccc(Cl)cc2)nc2ccccc2c1=O", "Potency": "25.1 µM (active)"},
      {"smiles": "C=C[C@](C)(O)CCC1C(=C)CCC2[C@@](C)(CO)CCC[C@@]12C", "note": "(stereo partly specified)", "activity change, negative = inhibition": "inactive"}
    ]}
  ]
}
